Inconclusive results are not listed. A structure can be active in one record and inactive in another. The source made the active and inactive calls. How the source made its calls, unless noted: active means hit-call score of the fitted dose curve at least 0.9, where 1 is the maximum; inconclusive means response in the unintended direction; inactive means score below 0.9.
How the values were obtained:
[1] = target: Estrogen receptor beta (Homo sapiens) (UniProt Q92731); experiment: OT_ER_ERbERb_1440: Odyssey Thera (OT) 24-hour HEK293T Protein-Complementation Assay for Estrogen Receptor-beta/-beta Homodimer (AID 2283380);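 further: fluorescence gain from ER beta LBD homodimer complementation read by laser scanning cytometry; scored as signal increase over DMSO baseline for both agonists and antagonists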
How it was run: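 HEK293T cells stably expressing human ER-beta LBD (aa 310-547) PCA homodimer pair, dosed 24 h; formaldehyde-fixed, Draq5-stained. Readout: increase in nuclear (agonist) or nuclear plus cytoplasmic (antagonist) fluorescence intensity versus DMSO, gain-of-signal fitting.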

[2] = target: Bile acid receptor (Homo sapiens) (UniProt Q96RI1); experiment: OT_FXR_FXRSRC1_0480: Odyssey Thera (OT) 8-hour HEK293T Protein-Complementation Assay for Farnesoid X receptor/SRC-1 Co-activator (AID 2283383)
How it was run: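 HEK293T cells expressing FXR and SRC-1 fused to reporter fragments were dosed with compound for 8 h; fluorescence from the reconstituted reporter marked co-activator recruitment. Gain of signal was fitted against the DMSO baseline.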

[3] = target: Bile acid receptor (Homo sapiens) (UniProt Q96RI1); experiment: OT_FXR_FXRSRC1_1440: Odyssey Thera (OT) 24-hour HEK293T Protein-Complementation Assay for Farnesoid X receptor/SRC-1 Co-activator (AID 2283384)
How it was run: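 HEK293T cells were dosed with compound and read 24 h later by fluorescence intensity from protein-fragment complementation reporting FXR/SRC-1 co-activator interaction. Gain of signal was fitted relative to DMSO negative control as baseline.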

[4] = target: Retinoic acid receptor RXR-alpha (Homo sapiens) (UniProt P19793); experiment: OT_NURR1_NURR1RXRa_0480: Odyssey Thera (OT) 8-hour HEK293T Protein Complementation Assay for Nurr1/retinoid X receptor (RXR) (AID 2283385)
How it was run: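 HEK293T cells expressing Nurr1 and RXRα fused to reporter fragments were dosed with compound for 8 hours. Complex formation was read as fluorescence intensity and analysed as gain of signal against DMSO as baseline.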

[5] = target: Retinoic acid receptor RXR-alpha (Homo sapiens) (UniProt P19793); experiment: OT_NURR1_NURR1RXRa_1440: Odyssey Thera (OT) 24-hour HEK293T Protein Complementation Assay for Nurr1/retinoid X receptor (RXR) (AID 2283386)
How it was run: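 HEK293T cells were dosed with compound and read 24 h later by fluorescence intensity in a protein-fragment complementation format, where Nurr1–RXRα interaction reconstitutes a split reporter. Activity was fitted as gain of signal relative to DMSO baseline.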

[6] = CEETOX_H295R_11DCORT: CeeTox H295R High-throughput Steroidogenesis Assay for 11-Deoxycortisol (11DCORT) (AID 2283432; active means hit-call score of the fitted dose curve at least 0.9, where 1 is the maximum; inactive means score below 0.9;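 on AC50: 11-deoxycortisol secreted into the medium measured by LC-MS/MS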); details: actives raise or lower the signal
How it was run: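 H295R cells; 10 uM forskolin prestim 48 h; compound in 0.1% DMSO 48 h; media extracted with MTBE; 11-deoxycortisol by LC-MS/MS, 7-point standard curve; gain/loss vs DMSO baseline; viability by MTT in same wells.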

[7] = CEETOX_H295R_OHPREG: CeeTox H295R High-throughput Steroidogenesis Assay for OH-Pregnenolone (OHPREG) (AID 2283434; active means hit-call score of the fitted dose curve at least 0.9, where 1 is the maximum; inactive means score below 0.9); details: actives raise or lower the signal
How it was run: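 Human adrenal H295R cells were prestimulated 48 h with 10 uM forskolin, then exposed 48 h to chemical in 0.1% DMSO. Medium 17alpha-hydroxypregnenolone was quantified by HPLC-MS/MS after MTBE extraction; bidirectional fitting versus DMSO baseline.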

[8] = CEETOX_H295R_OHPROG: CeeTox H295R High-throughput Steroidogenesis Assay for OH-Progesterone (OHPROG) (AID 2283435; active means hit-call score of the fitted dose curve at least 0.9, where 1 is the maximum; inactive means score below 0.9); details: actives raise or lower the signal
How it was run: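 H295R human adrenal cells were prestimulated 48 h with 10 uM forskolin, then exposed 48 h to test chemical (0.1% DMSO final). 17alpha-hydroxyprogesterone in medium was measured by HPLC-MS/MS after MTBE extraction; bidirectional fitting vs DMSO.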

[9] = CEETOX_H295R_CORTISOL: CeeTox H295R High-throughput Steroidogenesis Assay for Cortisol (AID 2283438; active means hit-call score of the fitted dose curve at least 0.9, where 1 is the maximum; inactive means score below 0.9;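 further: cortisol secreted into medium quantified by LC-MS/MS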); details: actives raise or lower the signal
How it was run: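 H295R human adrenal cells were prestimulated 48 h with 10 uM forskolin, then exposed 48 h to test chemical (0.1% DMSO final). Medium cortisol was quantified by HPLC-MS/MS after MTBE extraction; bidirectional fitting relative to DMSO baseline.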

[10] = CEETOX_H295R_DOC: CeeTox H295R High-throughput Steroidogenesis Assay for DOC (AID 2283439; active means hit-call score of the fitted dose curve at least 0.9, where 1 is the maximum; inactive means score below 0.9); details: actives raise or lower the signal
How it was run: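 H295R adrenal cells prestimulated 48 h with 10 uM forskolin, then exposed 48 h to test chemical (0.1% DMSO final). Medium 11-deoxycorticosterone extracted with MTBE, quantified by HPLC-MS/MS; bidirectional fit versus DMSO baseline; MTT viability in same wells.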

[11] = target: Peroxisome proliferator-activated receptor gamma (Homo sapiens) (UniProt P37231); experiment: OT_PPARg_PPARgSRC1_1440: Odyssey Thera (OT) 24-hour Protein-Complementation Assay for Peroxisome Proliferator-activated Receptor Gamma/ SRC-1 Co-activator (AID 2283388);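 further: nuclear to cytoplasmic ratio of reconstituted Venus YFP fluorescence in fixed imaged cells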
How it was run: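 Readout: nuclear-to-cytoplasmic 488 nm fluorescence ratio, ≥350 cells per image, 8 images per well, after 24 h compound exposure of HEK293T expressing PPARg/SRC-1 split-YFP fusions. Activity fitted in positive direction against DMSO.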

[12] = target: Norway rat Vesicular Monoamine Transporter (VMAT2), neurotransmitter transporter, Slc18a2 (gene 25549) (UniProt Q01827); experiment: NVS_TR_rVMAT2: NovaScreen (NVS) Transporter Assay for Norway rat Vesicular Monoamine Transporter (VMAT2), neurotransmitter transporter (AID 2283376);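 further: actives lower the bound radioligand signal below the DMSO level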
How it was run: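 Rat forebrain tissue preparation used in a cell-free radioligand binding format; displacement read by filter-based scintillation counting 1 hour after dosing. Primary screen in duplicate at 25 uM, actives then run in concentration series; loss of signal versus DMSO baseline.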

[13] = target: human Norepinephrine Transporter (NET), SLC6A2 (gene 6530) (UniProt P23975); experiment: NVS_TR_hNET: NovaScreen (NVS) Transporter Assay for human Norepinephrine Transporter (NET) (AID 2283377);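 further: cell-free membrane protein extracted from CHO cells expressing human NET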
How it was run: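 Radioligand binding to human NET in cell-free CHO-derived protein preparations, read by filter-based scintillation counting 1 hour after dosing. Loss of signal versus DMSO baseline indicated displacement; primary screening in duplicate at 25 uM, actives then titrated.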

[14] = target: Peroxisome proliferator-activated receptor gamma (Homo sapiens) (UniProt P37231); experiment: OT_PPARg_PPARgSRC1_0480: Odyssey Thera (OT) 8-hour Protein-Complementation Assay for Peroxisome Proliferator-activated Receptor Gamma / SRC-1 Co-activator (AID 2283387);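 further: nuclear to cytoplasmic split Venus YFP fluorescence ratio reporting PPARg SRC-1 interaction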
How it was run: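 Read-out: 488 nm N/C fluorescence ratio from complemented Venus YFP fragments, ≥350 cells per image, gain-of-signal fitted against DMSO baseline. Fusions of PPARg/SRC-1 with IFP1/IFP2 expressed transiently in HEK293T; compounds applied 8 h.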

[15] = target: Agonist Androgen Response Element (ARE), AR (gene 367) (UniProt P10275); experiment: OT_AR_ARELUC_AG_1440: Odyssey Thera (OT) 24-hour CHO-K1 Luciferase Assay for Agonist Androgen Response Element (ARE) (AID 2283379)
How it was run: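 Seed CHO-K1 cells; dose compounds for 24 h; add D-luciferin plus ATP in PBS; read luminescence. Signal increase relative to vehicle defines agonist activity, with at least 3 replicate wells per sample.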

[16] = CEETOX_H295R_ANDR: CeeTox H295R High-throughput Steroidogenesis Assay for Androstenedione (ANDR) (AID 2283436; active means hit-call score of the fitted dose curve at least 0.9, where 1 is the maximum; inactive means score below 0.9); details: actives raise or lower the signal
How it was run: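 H295R human adrenal cells (passages ≤10) were exposed to test chemicals for 48 h; androstenedione in medium was MTBE-extracted and quantified by HPLC-MS/MS against a 7-point standard curve. Bidirectional fitting used DMSO as baseline.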

[17] = target: Estrogen receptor (Homo sapiens) (UniProt P03372); experiment: OT_ERa_GFPERaERE_0480: Odyssey Thera (OT) 8-hour HeLa Transcription Induction Assay for Estrogen Receptor (AID 2283381; active means hit-call score of the fitted dose curve at least 0.9, where 1 is the maximum; inactive means score below 0.9)
How it was run: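 HeLa cells dosed with compound and imaged by fluorescence microscopy at 8 h; GFP induction from an ERE reporter quantified by high-content image analysis and fitted as gain of signal against DMSO baseline.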

[18] = target: Estrogen receptor (Homo sapiens) (UniProt P03372); experiment: OT_ERa_GFPERaERE_0120: Odyssey Thera (OT) 2-hour HeLa Transcription Induction Assay for Estrogen Receptor (AID 2283382)
How it was run: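 HeLa cells were dosed with test chemical and read 2 hours later for GFP-ERα/ERE-linked fluorescent protein induction by fluorescence microscopy. Gain-of-signal was fitted relative to DMSO baseline, quantified by high content image analysis.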

Measured: AC50

human Norepinephrine Transporter (NET), SLC6A2 (gene 6530), sequence (P23975 whole entry, looked up): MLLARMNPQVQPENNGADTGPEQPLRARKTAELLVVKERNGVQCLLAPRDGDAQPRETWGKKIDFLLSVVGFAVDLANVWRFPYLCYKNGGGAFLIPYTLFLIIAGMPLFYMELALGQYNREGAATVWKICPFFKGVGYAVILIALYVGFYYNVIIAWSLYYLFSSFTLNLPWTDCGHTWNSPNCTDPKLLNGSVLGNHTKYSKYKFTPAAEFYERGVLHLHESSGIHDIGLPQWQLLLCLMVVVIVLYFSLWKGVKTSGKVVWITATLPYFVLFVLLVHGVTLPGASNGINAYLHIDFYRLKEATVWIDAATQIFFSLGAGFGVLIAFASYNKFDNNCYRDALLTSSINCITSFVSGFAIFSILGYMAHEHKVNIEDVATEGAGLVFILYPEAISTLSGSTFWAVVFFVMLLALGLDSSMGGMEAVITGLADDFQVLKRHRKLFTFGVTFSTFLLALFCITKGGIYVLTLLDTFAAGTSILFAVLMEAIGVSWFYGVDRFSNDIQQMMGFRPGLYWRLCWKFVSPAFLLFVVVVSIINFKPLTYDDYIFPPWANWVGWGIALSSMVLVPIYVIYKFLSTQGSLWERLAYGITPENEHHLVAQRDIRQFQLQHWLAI
Bile acid receptor (Homo sapiens), sequence (Q96RI1 whole entry, looked up, the tested form may be a part): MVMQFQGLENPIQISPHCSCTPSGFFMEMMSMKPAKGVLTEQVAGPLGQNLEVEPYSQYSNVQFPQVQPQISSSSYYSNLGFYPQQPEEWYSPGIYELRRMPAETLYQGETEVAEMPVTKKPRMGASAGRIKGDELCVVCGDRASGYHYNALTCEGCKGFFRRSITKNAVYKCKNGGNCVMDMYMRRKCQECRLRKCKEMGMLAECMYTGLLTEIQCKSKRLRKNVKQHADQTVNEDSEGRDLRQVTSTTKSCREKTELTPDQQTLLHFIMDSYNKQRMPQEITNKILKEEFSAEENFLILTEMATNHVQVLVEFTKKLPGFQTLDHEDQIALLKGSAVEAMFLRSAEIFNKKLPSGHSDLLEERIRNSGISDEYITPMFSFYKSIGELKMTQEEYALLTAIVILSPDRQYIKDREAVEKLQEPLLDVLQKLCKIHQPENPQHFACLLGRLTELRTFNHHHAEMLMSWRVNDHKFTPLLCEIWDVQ
Estrogen receptor beta (Homo sapiens), sequence (Q92731 whole entry, looked up, the tested form may be a part): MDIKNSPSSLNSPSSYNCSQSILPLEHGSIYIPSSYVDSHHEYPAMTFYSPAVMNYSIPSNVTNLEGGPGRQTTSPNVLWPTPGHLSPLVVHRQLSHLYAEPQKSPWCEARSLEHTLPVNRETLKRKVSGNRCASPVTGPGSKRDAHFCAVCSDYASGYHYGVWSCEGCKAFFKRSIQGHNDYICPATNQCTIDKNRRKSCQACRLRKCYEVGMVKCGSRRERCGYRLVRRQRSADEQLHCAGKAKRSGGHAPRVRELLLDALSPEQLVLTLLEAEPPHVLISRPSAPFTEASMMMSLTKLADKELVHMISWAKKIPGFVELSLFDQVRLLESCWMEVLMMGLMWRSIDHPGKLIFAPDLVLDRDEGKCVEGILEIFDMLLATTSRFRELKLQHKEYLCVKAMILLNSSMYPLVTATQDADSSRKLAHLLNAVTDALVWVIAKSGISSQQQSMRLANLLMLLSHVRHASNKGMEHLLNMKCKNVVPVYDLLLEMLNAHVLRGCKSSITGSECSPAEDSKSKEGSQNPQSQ
Estrogen receptor (Homo sapiens), sequence (P03372 whole entry, looked up): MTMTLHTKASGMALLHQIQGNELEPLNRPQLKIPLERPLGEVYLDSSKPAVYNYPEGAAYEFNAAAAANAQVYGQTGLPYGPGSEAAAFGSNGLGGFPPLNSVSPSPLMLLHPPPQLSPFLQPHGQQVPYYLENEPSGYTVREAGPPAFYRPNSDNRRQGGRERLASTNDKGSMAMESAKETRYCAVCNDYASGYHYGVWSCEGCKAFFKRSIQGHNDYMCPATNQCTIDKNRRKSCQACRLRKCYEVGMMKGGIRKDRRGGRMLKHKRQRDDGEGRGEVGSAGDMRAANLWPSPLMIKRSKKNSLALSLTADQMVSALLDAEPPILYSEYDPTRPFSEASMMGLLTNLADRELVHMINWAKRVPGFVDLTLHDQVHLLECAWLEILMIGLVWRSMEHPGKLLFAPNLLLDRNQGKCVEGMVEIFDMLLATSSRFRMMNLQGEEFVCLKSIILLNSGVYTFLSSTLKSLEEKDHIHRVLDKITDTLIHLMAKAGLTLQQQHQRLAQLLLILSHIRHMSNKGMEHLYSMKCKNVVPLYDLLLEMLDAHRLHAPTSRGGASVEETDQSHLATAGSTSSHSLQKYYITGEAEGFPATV
Agonist Androgen Response Element (ARE), AR (gene 367), sequence (P10275 whole entry, looked up): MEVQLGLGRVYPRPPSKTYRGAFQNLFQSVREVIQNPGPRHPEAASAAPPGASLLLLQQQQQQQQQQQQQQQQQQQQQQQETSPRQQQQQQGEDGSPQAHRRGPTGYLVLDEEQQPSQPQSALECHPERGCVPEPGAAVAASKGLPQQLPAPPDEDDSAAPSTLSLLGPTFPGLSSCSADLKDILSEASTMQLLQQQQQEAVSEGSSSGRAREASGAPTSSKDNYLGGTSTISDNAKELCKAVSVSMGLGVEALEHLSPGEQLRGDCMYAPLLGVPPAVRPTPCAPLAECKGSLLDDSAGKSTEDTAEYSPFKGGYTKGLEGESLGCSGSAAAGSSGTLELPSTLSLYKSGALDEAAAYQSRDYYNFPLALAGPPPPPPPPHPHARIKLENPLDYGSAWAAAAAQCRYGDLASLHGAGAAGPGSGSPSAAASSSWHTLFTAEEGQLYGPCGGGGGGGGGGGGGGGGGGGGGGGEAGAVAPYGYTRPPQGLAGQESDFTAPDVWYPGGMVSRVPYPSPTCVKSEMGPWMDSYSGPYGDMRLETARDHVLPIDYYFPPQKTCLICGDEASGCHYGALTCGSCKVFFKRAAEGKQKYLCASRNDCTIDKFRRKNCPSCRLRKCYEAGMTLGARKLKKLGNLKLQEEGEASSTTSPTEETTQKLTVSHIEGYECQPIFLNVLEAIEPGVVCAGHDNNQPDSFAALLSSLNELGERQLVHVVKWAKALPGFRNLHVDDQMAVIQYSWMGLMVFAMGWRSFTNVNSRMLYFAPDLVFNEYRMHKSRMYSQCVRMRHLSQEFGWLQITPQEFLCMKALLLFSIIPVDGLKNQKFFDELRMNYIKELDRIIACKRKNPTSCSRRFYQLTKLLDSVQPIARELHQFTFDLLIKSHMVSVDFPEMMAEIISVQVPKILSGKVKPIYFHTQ
Peroxisome proliferator-activated receptor gamma (Homo sapiens), sequence (P37231 whole entry, looked up, the tested form may be a part): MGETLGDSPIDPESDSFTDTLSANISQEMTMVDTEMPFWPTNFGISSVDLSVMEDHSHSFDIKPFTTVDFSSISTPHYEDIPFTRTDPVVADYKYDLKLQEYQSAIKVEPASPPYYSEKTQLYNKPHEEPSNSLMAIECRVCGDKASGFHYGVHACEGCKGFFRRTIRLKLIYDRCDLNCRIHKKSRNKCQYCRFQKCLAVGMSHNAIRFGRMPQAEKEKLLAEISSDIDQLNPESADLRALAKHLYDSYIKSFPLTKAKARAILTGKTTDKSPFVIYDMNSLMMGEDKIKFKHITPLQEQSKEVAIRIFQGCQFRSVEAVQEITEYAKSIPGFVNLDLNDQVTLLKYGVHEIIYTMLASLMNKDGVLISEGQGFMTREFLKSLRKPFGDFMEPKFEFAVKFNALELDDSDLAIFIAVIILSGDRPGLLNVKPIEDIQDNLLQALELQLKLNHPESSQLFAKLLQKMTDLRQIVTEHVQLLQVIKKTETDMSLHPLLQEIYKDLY
Norway rat Vesicular Monoamine Transporter (VMAT2), neurotransmitter transporter, Slc18a2 (gene 25549), sequence (Q01827 whole entry, looked up): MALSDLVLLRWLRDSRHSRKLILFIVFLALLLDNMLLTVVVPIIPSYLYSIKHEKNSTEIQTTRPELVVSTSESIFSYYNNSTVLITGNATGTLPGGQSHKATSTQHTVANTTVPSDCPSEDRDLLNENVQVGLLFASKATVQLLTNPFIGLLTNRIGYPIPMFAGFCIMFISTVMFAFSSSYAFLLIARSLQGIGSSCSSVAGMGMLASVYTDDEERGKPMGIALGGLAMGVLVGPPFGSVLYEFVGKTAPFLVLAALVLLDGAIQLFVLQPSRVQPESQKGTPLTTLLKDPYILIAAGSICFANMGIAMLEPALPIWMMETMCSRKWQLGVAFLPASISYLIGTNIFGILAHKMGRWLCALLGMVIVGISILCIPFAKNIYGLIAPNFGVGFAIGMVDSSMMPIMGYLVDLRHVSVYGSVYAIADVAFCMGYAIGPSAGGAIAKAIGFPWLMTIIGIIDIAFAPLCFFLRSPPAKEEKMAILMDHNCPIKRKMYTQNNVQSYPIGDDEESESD
Retinoic acid receptor RXR-alpha (Homo sapiens), sequence (P19793 whole entry, looked up, the tested form may be a part): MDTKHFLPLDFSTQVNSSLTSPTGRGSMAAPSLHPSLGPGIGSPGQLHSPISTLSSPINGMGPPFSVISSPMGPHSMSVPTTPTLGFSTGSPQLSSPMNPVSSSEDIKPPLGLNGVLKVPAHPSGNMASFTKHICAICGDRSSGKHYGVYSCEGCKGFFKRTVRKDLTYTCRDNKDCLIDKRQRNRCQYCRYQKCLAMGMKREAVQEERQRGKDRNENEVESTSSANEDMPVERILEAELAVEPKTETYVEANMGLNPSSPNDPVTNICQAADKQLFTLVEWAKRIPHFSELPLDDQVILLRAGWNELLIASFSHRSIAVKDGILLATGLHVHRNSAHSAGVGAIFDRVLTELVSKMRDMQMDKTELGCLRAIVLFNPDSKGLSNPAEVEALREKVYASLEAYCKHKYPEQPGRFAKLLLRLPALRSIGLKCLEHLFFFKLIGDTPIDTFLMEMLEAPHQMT

CSc1nnc(C(C)(C)C)c(=O)n1N
inactive: [1] | [2] | [3] | [4] | [5] | [6] | [7] | [8] | [9] | [10]

CSC1=N[C@@](C)(c2ccccc2)C(=O)N1Nc1ccccc1
inactive: [1] | [5] | [11]
active: [2] 44.8 µM | [3] 50 µM

C[Si](Cn1cncn1)(c1ccc(F)cc1)c1ccc(F)cc1
inactive: [1] | [3] | [5] | [14] | [11] | [7] | [8]
active: [12] 14.1 µM | [13] 2.86 µM | [2] 13 µM

CCOP(=O)(NC(C)C)Oc1ccc(SC)c(C)c1 (stereo not given)
inactive: [15] | [1] | [5] | [11] | [9]
active: [2] 50 µM | [3] 8.5 µM | [6] 24 µM | [7] 13.9 µM | [16] 50 µM | [10] 17.4 µM

CC(C)=CC1C(C(=O)OCN2C(=O)C3=C(CCCC3)C2=O)C1(C)C (stereo not given)
inactive: [15] | [4] | [5] | [11]

CCCOCC(=Nc1ccc(Cl)cc1C(F)(F)F)n1ccnc1
active: [3] 11.2 µM | [7] 0.377 µM | [8] 0.147 µM | [9] 0.105 µM | [10] 0.165 µM
inactive: [12] | [1] | [11] | [6]

Nc1c(Cl)cc([N+](=O)[O-])cc1Cl
inactive: [15] | [1] | [17] | [18] | [2] | [5] | [14] | [11]

CCCCOC(=O)[C@@H](C)Oc1ccc(Oc2ccc(C#N)cc2F)cc1
inactive: [1] | [17] | [18] | [5] | [11]

COP(=O)(OC)SCn1c(=O)oc2cc(Cl)cnc21
inactive: [15] | [17] | [18] | [14] | [11]

CNc1cnn(-c2cccc(C(F)(F)F)c2)c(=O)c1Cl
inactive: [1] | [2] | [3] | [5] | [14] | [11] | [7] | [8] | [9] | [10]
active: [6] 11.5 µM

CCCCSP(=O)(SCCCC)SCCCC
inactive: [1] | [3] | [4] | [5] | [14] | [11]
active: [2] 36.9 µM | [4] 68.9 µM

CCC(=O)Nc1ccc(Cl)c(Cl)c1
inactive: [15] | [5] | [11] | [7]
active: [12] 23.3 µM | [13] 4.14 µM | [8] 3.97 µM | [16] 3.89 µM

CC(Oc1cccc(Cl)c1)C(=O)O (stereo not given)
inactive: [13] | [1] | [2] | [3] | [5] | [11]

CCOC(=O)COc1cc(-c2nn(C)c(OC(F)F)c2Cl)c(F)cc1Cl
inactive: [15] | [4] | [5] | [11] | [6] | [7] | [8] | [16] | [9] | [10]

Cc1nn(-c2cc(NS(C)(=O)=O)c(Cl)cc2Cl)c(=O)n1C(F)F
inactive: [15] | [1] | [5] | [14] | [11]

From PubChem BioAssay (EPA / NIEHS)
